Sfp inh: qHTS Assay for Inhibitors of Bacillus subtilis Sfp phosphopantetheinyl transferase (PPTase) | 4'-phosphopantetheinyl transferase ffp (Bacillus subtilis), Q9F4F7 | AID 1490, 2009 | Biochemical Sfp PPTase activity, qHTS | 310,000 compounds, 3.5% hits | Potency, µM, inactives show largest response in the series, negative = inhibition, hits mostly inhibitors;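 note: the enzyme is Sfp with the accession as filed and its product quenches rhodamine fluorescence; 0% = enzyme reaction without inhibitor and -100% = no enzyme wells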
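With Hepes-Na pH 7.6 buffer containing 10 mM MgCl2, Sfp (15 nM) modified BHQ-2-YbbR (12.5 uM) using rhodamine-CoA (5 uM). Two reads 30 minutes apart at 525/598 nm yielded each well's rate.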
BAZ2B inh: qHTS Assay for Inhibitors of BAZ2B. Potency, µM (doses to about 114 µM), for the others: top-dose activity change, negative = inhibition, hits mostly inhibitors. 360,000 compounds, 4.4% hits. AlphaScreen BAZ2B-H3K14Ac peptide displacement. AID 504333, 2011; note: % is set by controls: 0 for no effect and ±100 for the full control effect; nearly all actives have a fitted effect of over 60% in size
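Compounds, titrated to a top concentration of 110 uM, were incubated 30 min at room temperature with preformed BAZ2B/acetyl-K14 H3 peptide complex (50 nM each). Proximity signal was measured by AlphaScreen after 20 min with beads.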
G9a block: qHTS Assay for Inhibitors of Histone Lysine Methyltransferase G9a; Histone-lysine N-methyltransferase EHMT2 (Homo sapiens), Q96KQ7; 350,000 compounds, 8.8% hits; Potency, µM (top dose mostly 102 µM), without a hit: top-dose activity, negative = inhibition, actives largely listed as inhibitors; G9a H3K9 monomethylation, AlphaScreen, 2 h; AID 504332, 2011; note: % is set by controls: 0 for no effect and ±100 for the full control effect; nearly all actives have a fitted effect of over 75% in size
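Using a bead-based AlphaScreen, monomethylated H3K9 product from 2 h room-temperature reactions (G9a 20 nM, peptide 500 nM, SAM 20 uM) was detected with 0.5 ug/mL rabbit anti-H3K9me1 antibody.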
JMJD2A Tudor inh: qHTS Assay for Inhibitors of JMJD2A-Tudor Domain | Lysine-specific demethylase 4A (Homo sapiens), O75164 | AlphaScreen JMJD2A-Tudor / H3K4me3 peptide binding | Potency, µM (highest dose often 114 µM), without a hit: at the top dose activity change, negative = inhibition, actives largely listed as inhibitors | 390,000 compounds, 4.4% hits; note: % is set by controls: 0 for no effect and ±100 for the full control effect; nearly all actives have a fitted effect of over 50% in size
Target sequence (O75164 whole entry, looked up, the tested form may be a part): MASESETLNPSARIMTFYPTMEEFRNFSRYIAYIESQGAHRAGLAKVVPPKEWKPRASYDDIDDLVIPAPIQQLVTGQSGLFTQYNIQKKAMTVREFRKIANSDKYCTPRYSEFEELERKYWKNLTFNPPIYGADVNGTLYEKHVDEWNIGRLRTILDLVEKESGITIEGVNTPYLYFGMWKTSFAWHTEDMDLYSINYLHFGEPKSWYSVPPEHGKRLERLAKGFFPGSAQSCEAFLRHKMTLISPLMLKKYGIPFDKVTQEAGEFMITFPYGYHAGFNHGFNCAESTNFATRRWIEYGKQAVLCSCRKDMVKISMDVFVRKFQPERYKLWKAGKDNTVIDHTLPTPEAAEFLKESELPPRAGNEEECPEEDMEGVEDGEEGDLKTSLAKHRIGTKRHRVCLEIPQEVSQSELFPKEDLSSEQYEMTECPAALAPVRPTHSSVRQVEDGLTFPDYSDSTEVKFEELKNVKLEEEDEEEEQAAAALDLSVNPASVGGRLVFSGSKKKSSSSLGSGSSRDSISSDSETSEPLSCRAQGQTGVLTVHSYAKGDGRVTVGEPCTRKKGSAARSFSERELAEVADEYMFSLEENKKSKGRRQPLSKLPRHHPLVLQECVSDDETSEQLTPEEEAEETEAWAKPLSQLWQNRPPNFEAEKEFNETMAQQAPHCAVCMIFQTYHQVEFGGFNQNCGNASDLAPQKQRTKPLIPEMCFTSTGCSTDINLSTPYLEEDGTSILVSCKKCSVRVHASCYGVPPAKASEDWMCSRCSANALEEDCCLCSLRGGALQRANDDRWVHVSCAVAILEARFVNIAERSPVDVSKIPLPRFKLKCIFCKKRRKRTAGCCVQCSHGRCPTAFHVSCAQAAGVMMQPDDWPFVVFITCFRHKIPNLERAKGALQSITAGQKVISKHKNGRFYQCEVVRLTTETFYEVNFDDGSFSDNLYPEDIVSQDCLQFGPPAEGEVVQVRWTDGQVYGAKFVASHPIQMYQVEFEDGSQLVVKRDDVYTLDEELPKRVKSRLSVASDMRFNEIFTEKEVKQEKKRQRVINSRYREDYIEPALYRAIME
L3MBTL1 inh: qHTS Assay for the Inhibitors of L3MBTL1 | Lethal(3)malignant brain tumor-like protein 1 (Homo sapiens), Q9Y468 | AlphaScreen L3MBTL1–H3K9me1 peptide binding | Potency, µM (highest dose often 57.1 µM), for the others: top-dose activity, negative = inhibition, actives largely listed as inhibitors | 230,000 compounds, 0.66% hits | AID 485360, 2010; note: % is set by controls: 0 for no effect and ±100 for the full control effect; nearly all actives have a fitted effect of over 60% in size
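Displacement of a biotinylated histone H3(1-15) peptide monomethylated at Lys9 (75 nM) from L3MBTL1 (50 nM) was measured by AlphaScreen after a 30 min room-temperature compound incubation; cefsulodin titration served as intraplate control.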
HP1b binding inh: HTS for Inhibitors of HP1-beta Chromodomain Interactions with Methylated Histone Tails | Chromobox protein homolog 1 (Homo sapiens), P83916 | AlphaScreen HP1-beta / biotin-H3K9me3 peptide binding | Potency, µM (doses to about 114 µM), inactives show at the highest dose activity change, negative = inhibition, most hits filed as inhibitors | 390,000 compounds, 0.56% hits; note: nearly all actives have a fitted effect of over 70% in size
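Compound inhibition of the preformed complex between 50 nM HP1-beta and 50 nM biotinylated H3K9me3 peptide was read by AlphaScreen. Buffer was PBS pH 7.4 with 0.01% Tween-20. Incubations ran 30 min at room temperature, with 10 ug/mL donor/acceptor beads.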
Starred values were filed as active, the others as inactive; ? = inconclusive; nt = no result given; ! = not active in a repeat; [ ] = remark or other dose. Most compounds without a hit are left out; they make up all but 12% or so of the library. Calls come from the whole dose curve; as a rule, active = well fitted curve in the direction sought with a large enough effect; inconclusive = small, poorly fitted or top-dose-only effect, or another doubt; inactive = no such curve, though single readings can be large; an effect the other way counts as inactive or inconclusive. Potency is the fitted concentration of half-maximal effect.

SMILES | Sfp inh | BAZ2B inh | G9a block | JMJD2A Tudor inh | L3MBTL1 inh | HP1b binding inh
c1ccc(-c2nnc(-c3ccccn3)s2)nc1 | 89µM* | ? | -117%[59 µM] | ? | nt | -15%
COc1ccc(CNc2ccncc2)c(OC)c1OC | nt | nt | nt | -6% | nt | 52%
COc1cccc(NC(=O)c2nc(S(C)(=O)=O)ncc2Cl)c1 | ? | -17% | 35µM* | -5% | nt | 83%
O=S(=O)(O)c1ccc(O)c2cc(Nc3ccccc3)ccc12 | nt | nt | nt | 2.8µM* | nt | 2µM*
Cc1ccccc1OCCOCCN1CCCCCC1 | 12% | ? | 40µM* | ? | 3% | ?
Cc1csc(SCC(=O)Nc2nc(-c3ccccc3)cs2)n1 | -4% | 10% | -32% | -11% | 8% | 35%
COc1cc(/C=N/NC(=O)C23CC4CC(CC(C4)C2)C3)cc(Br)c1O | -14% | -38% | ? | -20% | 6% | -15%
CCc1ccc(C(=O)COC(=O)C(Cc2c[nH]c3ccccc23)NC(=O)c2ccc(CC)cc2)cc1 (stereo not given) | nt | -7% | -31%[59 µM] | -9% | nt | -4%
S=c1[nH]nc(-c2ccco2)n1C1CCCCC1 | -20% | -12% | 2µM* | 3.2µM* | -3% | ?
COc1ccc(C2CC(c3ccc(C)o3)=NN2C(C)=O)cc1 (stereo not given) | -3% | -8% | ? | -12% | 4% | -3%
CCNc1ccc(Br)cc(C(=O)/C=C/c2c(Cl)cccc2Cl)c1=O | 16µM* | 25µM* | 4µM* | 89µM* | 8.9µM* | ?
CCc1ccccc1NC(=O)c1ncoc1-c1ccco1 | nt | -10% | 5%[59 µM] | -6% | nt | 21%
COc1ccc(-c2ccc([C@H]3[C@@H]4C=CCC[C@@]4(C)C(=O)N3Cc3ccccc3)c(F)c2)cc1OC | 20µM* | -10% | 48%[12.7 µM] | ? | nt | 25%
COc1cc(C(c2c(C)[nH][nH]c2=O)c2c(C)[nH][nH]c2=O)cc(OC)c1OC | -9% | -7% | -23% | -14% | -9% | -3%
N#Cc1ccccc1CSc1ncccc1C(=O)O | 13% | -11% | -7% | -10% | nt | -6%
CCOC(=O)Cc1csc(NC(=S)NC(=O)c2ccccc2)n1 | 16µM* | ? | ? | -16% | -2% | 62%
COc1ccc(-c2nc(SCC(=O)Nc3ccc4c(c3)OCO4)c(-c3ccccc3)[nH]2)cc1 | nt | -12% | -10%[59 µM] | -32% | nt | 11%
Cn1c(=O)c2c(-c3ccc(Br)cc3)n(Cc3ccc(F)cc3)cc2n(C)c1=O | nt | -29% | ? | ? | nt | -13%
COc1cccc(/C=N/NC(=O)c2c(C)nc3ccc(Cl)cn23)c1O | 31% | 8.9µM* | -10% | 56µM* | nt | 23%
CN(C)c1ccc(NS(=O)(=O)c2ccc(Cl)cc2)cc1 | -5% | 45µM* | 3.5µM* | 56µM* | -18% | ?
COc1ccc2c(c1)C(=O)[C@H](OC(=O)N[C@H]1CCCc3ccccc31)[C@@H](c1ccc(OC)c(Br)c1)O2 | 11% | nt | nt | nt | nt | nt
CSCC[C@@H](C(=O)Nc1ccc2c(c1)OCCO2)N1Cc2ccccc2C1=O | 2% | -34% | ? | ? | nt | -9%
CC(=O)C1=C(C)OC(N)=C(C#N)C1c1ccncc1 (stereo not given) | ? | 9% | ? | -5% | -14% | 45%
C[N+]1(CCCCC[N+]2(C)CCCC2)CCCC1 | 3% | nt | 12% | nt | nt | nt
Cc1ccc(-c2nc(S(=O)(=O)c3ccc(C)cc3)c(SCC(=O)Nc3ccc(F)cc3)o2)cc1 | nt | -25% | -27%[59 µM] | 3% | nt | 22%
SMILES | Sfp inh | BAZ2B inh | G9a block | JMJD2A Tudor inh | L3MBTL1 inh | HP1b binding inh
CCNc1ncc2nc(-c3ccccc3)c(=O)n(Cc3cccc(OC)c3)c2n1 | -3% | nt | 5%[0.501 µM] | nt | nt | nt
Cc1ccc(O)c(CP(=O)(c2ccccc2)c2ccccc2)c1 | 4% | 4% | 5%[59 µM] | -21% | 9% | 17%
O=C(c1ccc2c(c1)OCCO2)N1CCN(Cc2c(F)cccc2Cl)CC1 | nt | 2% | -10%[12.7 µM] | -2% | 8% | 32%
CCCc1ccc(-c2cc(N)n[nH]2)cc1 | 11% | 79µM* | 22% | -27% | nt | 9%
O=C(CNCC1CCCCC1)Nc1ccc(OC(F)(F)F)cc1 | -11% | 50µM* | 8.9µM* | 3.5µM* | 26% | -25%
O=C(NNC(=S)Nc1ccccc1)c1cccc(Br)c1 | 14% | 8% | 50µM* | -19% | nt | 3%
O=c1c2ccccc2[nH]c(=S)n1Cc1cccnc1 | 1% | 1% | -7%[59 µM] | 28µM* | 5% | -22%
Cc1n[nH]c(=S)n1/N=C/c1ccc(OCc2ccc(Cl)cc2)cc1 | -24% | 3% | ? | -21% | 5% | 32%
C=CCn1c(=O)c2ccccc2n2c(=S)[nH]nc12 | -27% | -10% | 7.9µM* | 7.9µM* | nt | -19%
COc1ccc(O)c(N)c1 | 56µM* | 50µM* | 7.9µM* | nt | nt | nt
CCC(CC)c1nnc(NC(=O)CCc2ccccc2OC)s1 | 11% | 2% | 18% | -8% | nt | 15%
COc1ccc(N2CCN(C(=O)CN3CCSc4ccccc43)CC2)cc1 | nt | ? | ? | ? | nt | 4%[57 µM]
CCCCN(C)CCNC(=O)c1c2c(nc3ccccc13)C(=O)N(C1CCCCC1)C2 | nt | -12% | 5%[59 µM] | -11% | nt | 1%
Cc1ccc(S(=O)(=O)N2CCN(c3cc(-c4cccs4)nc4ccccc34)CC2)cc1 | nt | nt | nt | -16% | nt | -1%
Cc1ccc(-n2c(C)cc(-c3csc(N)n3)c2C)cc1 | ? | 56µM* | 5µM* | 40µM* | -7% | ?
